# Experimental data published in PubChem BioAssay (NCI).
# About 83,000 compounds went through this panel and 20% of them were active in at least one assay; those are over-represented in the sample as a whole.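 Compound tested at a single concentration for 48 hours in 96-well plates; a percent growth value below 10 was scored as active.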 Active and inactive are the calls of the source.
# Test system: HL-60(TB) leukemia
# Experiment: NCI-60 one-dose screen, 48 h (100 = growth as untreated, 0 = no growth, -100 = all killed)
# Settings: 10 µM unless noted
row,SMILES,growth
1,Cc1ccc(OCc2occc2C(=O)N2CCOCC2)cc1,107% (inactive)
2,O=C(NCCNc1cc(-c2cn(-c3ccccc3)nc2-c2cccc(O)c2)ccn1)Nc1cc(C(F)(F)F)cc(C(F)(F)F)c1,97% (inactive)
3,COc1c([C@@H](CC(C)C)OC(C)=O)ccc2c1C(=O)OCc1cc(C)cc(O)c1O2,63.7% (inactive)
4,CCn1c(SCC(=O)Nc2cccc(C(=O)/C=C/c3ccccc3Cl)c2)nc2ccccc2c1=O,107% (inactive)
5,Nc1ccc(Nc2ncnc3sc4c(c23)CCN(Cc2ccccc2)C4)cc1,102% (inactive)
6,C=C1CC[C@@H]2[C@](C)(CO)[C@H](O)CC[C@@]2(C)[C@@H]1C/C(O)=C1\CCOC1=O,95.3% (inactive)
7,NS(=O)(=O)c1ccc(Nc2nc(Nc3ccccc3)nc3nnc(SCC(=O)NC4CCCCC4)n23)cc1,106% (inactive)
8,CC1COc2c(N3CCN(C)CC3)c(F)cc3c(=O)c(C(=O)N/N=C/c4cc[nH]c4)cn1c23 (stereo not given),20.3% (inactive)
9,Cc1ccc(-c2cc3nc(C(Cl)Cl)nc(-c4cccs4)n3n2)cc1,23.9% (inactive)
10,CNC(=O)c1cc(-c2ccc(NS(=O)(=O)c3ccc(C)cc3)cc2)nc2cccnc12,113% (inactive)
11,O=C(N/N=C/c1ccc([N+](=O)[O-])o1)c1[nH]c2ccc(Br)cc2c1-c1ccccc1,-42.1% (active)
12,CS(=O)(=O)c1ccc(-c2nc3ccccn3c2/C=N/Nc2nc(-c3ccc(Cl)cc3)cs2)cc1,99.2% (inactive)
13,COc1cc2cc(Oc3ccc(NC(=O)c4cccc(C(F)(F)F)c4)cc3)c(C)nc2cc1OCCN(C)C,97.2% (inactive)
14,CCOC(=O)C1=NNC(c2ccc(Cl)cc2)C1C(=O)N1C(=S)NC(=O)C1CC(C)C (stereo not given),106% (inactive)
15,O=C(Nc1ccc(-c2nc(-c3cccc(O)c3)c(-c3ccnc(Br)c3)[nH]2)cc1)c1ccccc1,-53.1% (active)
16,C#Cc1nc(C(=O)NCCC(=O)Nc2ccc(NC(=O)c3ccc(/C=C/C(=O)c4nccn4C)cc3)cc2)cs1,12.2% (inactive)
17,COc1ccc(-c2cc(C(=O)N=Nc3c(O)[nH]c4ccccc34)c3ccccc3n2)cc1OC,106% (inactive)
18,O=C(CCn1cc[n+](CC(=O)c2ccc(-c3ccccc3)cc2)c1)Nc1cccc2cccnc12,13.9% (inactive)
19,Cc1[nH]c(C(=O)Nc2ccccc2OCc2cccc(C(=O)NC3CCNC3)c2)c(Cl)c1Cl (stereo not given),71.4% (inactive)
20,Nc1nc(N)c2c(n1)NC(c1ccc(C(F)(F)F)cc1)CC(c1ccc(Nc3nc(NCCO)nc(Nc4ccc(Cl)cc4)n3)cc1)=N2 (stereo not given),-28.3% (active)

row,SMILES,growth
1,COc1ccccc1-n1cc(C#N)c(N)c1C(=O)c1ccc(Br)cc1,35.8% (inactive)
2,NS(=O)(=O)c1cccc(Nc2nc(SCC(=O)c3ccc(Br)cc3)nc3ccccc23)c1,79.1% (inactive)
3,Nc1nc(-c2cccc([N+](=O)[O-])c2)c(N=Nc2cccc([N+](=O)[O-])c2)s1,118% (inactive)
4,Clc1ccc(-c2csc(Nc3cccc(Nc4csc(-c5ccc(Cl)cc5)n4)c3)n2)cc1,96.1% (inactive)
5,Nc1nc(N)c2c(n1)NC(c1ccc(Cl)cc1)CC(c1ccc(Nc3nc(NCCO)nc(N4CCOCC4)n3)cc1)=N2 (stereo not given),27% (inactive)
6,C=C(C)C(=O)O[C@H]1C[C@@]2(C)OC(=CC2=O)/C(CO)=C\[C@H]2OC(=O)C(=C)[C@H]12,-31.2% (active)
7,COc1cc(OC)c(S(N)(=O)=O)cc1C(=O)/C=C/c1ccc(C)cc1,6.73% (active)
8,COc1ccc(OC)c([C@H]2c3[nH]c4ccccc4c3C[C@H]3C(=O)N(CCCCCCC(=O)NO)CC(=O)N23)c1,91.1% (inactive)
9,COc1ccc(-c2nc(C#N)c(N3CCC(S(=O)(=O)N4CCOCC4)CC3)o2)cc1,117% (inactive)
10,C#Cc1ccc(C(=O)NCc2ccc(/C=C/C(=O)c3nccn3C)cc2)cc1,0.695% (active)
11,COc1ccc(NC(=O)Cn2cc(CN3C(=O)c4ccc([N+](=O)[O-])cc4C3=O)nn2)cc1,95.1% (inactive)
12,COc1ccc(C2C(C#N)=C(N)Oc3c2sc2ccc(C)cc32)cc1 (stereo not given),12.5% (inactive)
13,C=C1CC[C@@H]2[C@]3(C)COC(c4ccccc4)O[C@@H]3CC[C@@]2(C)[C@@H]1C/C=C1/C(=O)OC[C@H]1O (stereo not given in full),48.9% (inactive)
14,CNC(=O)c1cc(-c2ccc(NC(=O)Nc3ccc(N4CCN(C)CC4)c(C(F)(F)F)c3)cc2)nc2cccnc12,-16.4% (active)
15,O=C1CC(=O)N2CSCN(C(c3ccccc3)c3nc4ncncc4[nH]3)C2=N1 (stereo not given),118% (inactive)
16,CN1CCN(c2ccc(C(=O)Nc3cccc(-c4cn(-c5ccc(S(N)(=O)=O)cc5)nn4)c3)cc2C(F)(F)F)CC1,77% (inactive)
17,O=C(CSc1nnc(-c2cccs2)n1-c1ccccc1)Nc1ccccc1F,66.3% (inactive)
18,Cn1c(SCC(=O)c2ccc(F)cc2)nc2ccccc2c1=O,97.9% (inactive)
19,CC1=C(C)C(=O)C(Nc2ccc(C)cc2)=C(Br)C1=O,68.6% (inactive)
20,COc1cc(/C=C2/C(=O)Nc3ccc(Cl)cc32)ccc1OCc1ccc(Cl)cc1,102% (inactive)
